In PubChem BioAssay (NCI):
The panel holds about 83,000 compounds, 20% with a hit somewhere; the sample as a whole holds those more often.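 Single-concentration screen, 48 h exposure, 96-well plates. Endpoint: percent growth. Below 10 = active.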 Active and inactive are the calls of the source.

Columns and labels:
Test in all cases: NCI-60 one-dose screen, 48 h (100 = growth as untreated, 0 = no growth, -100 = all killed)
Settings in all cases: 10 µM unless noted
[1] = test system: DU-145 prostate
[2] = test system: K-562 leukemia
[3] = test system: MALME-3M melanoma
[4] = test system: MDA-MB-231 breast
[5] = test system: RXF 393 renal
[6] = test system: SF-268 CNS
[7] = test system: SF-295 CNS
[8] = test system: SF-539 CNS
[9] = test system: UACC-257 melanoma
[10] = test system: M14 melanoma
[11] = test system: HCT-15 colon
[12] = test system: HT29 colon
[13] = test system: SNB-75 CNS
[14] = test system: SNB-19 CNS
[15] = test system: U251 CNS
[16] = test system: PC-3 prostate
[17] = test system: SK-MEL-5 melanoma
[18] = test system: UACC-62 melanoma
[19] = test system: LOX IMVI melanoma
[20] = test system: SK-MEL-28 melanoma

Measured: growth

COc1cc(/C=C/C(=O)c2cccc(-n3cc(-c4ccccc4)[nH]c3=O)c2)ccc1O
inactive: [1] 81.1% | [2] 20.9% | [3] 90.8% | [4] 90.3% | [5] 20% | [6] 66.5% | [7] 65.7% | [8] 85.7% | [9] 68.8% | [10] 84.7% | [11] 22.2% | [12] 44.5% | [13] 46.8% | [14] 90.5% | [15] 16.6% | [16] 61.3% | [17] 68.5% | [18] 69.8% | [19] 18.7% | [20] 70.2%

O=C(Nc1cccc(Cl)c1)c1cc(N=Nc2ccc([N+](=O)[O-])cc2Cl)ccc1O
inactive: [1] 116% | [2] 26.3% | [3] 43.7% | [4] 64.1% | [5] 29.6% | [6] 90.6% | [7] 55.1% | [8] 54.2% | [10] 103% | [11] 72.5% | [12] 76.7% | [13] 66.4% | [14] 73.2% | [15] 63.9% | [16] 34.8% | [17] 43.3% | [18] 79.2% | [19] 98.3% | [20] 85.5%
active: [9] -1.95%

COc1ccc(C2CC(c3cccc(OC)c3)=NN2C(=O)c2cc(OC)c(OC)c(OC)c2)cc1 (stereo unspecified)
active: [1] -24.7% | [2] 5.93% | [7] 7.64% | [8] -16% | [17] -3.53%
inactive: [3] 37.7% | [4] 33.6% | [5] 23.4% | [6] 41.4% | [9] 65% | [10] 16.5% | [11] 30.9% | [12] 14% | [13] 22.3% | [14] 28.5% | [15] 35.5% | [16] 25.7% | [18] 37.9% | [19] 35.5% | [20] 56.2%

O=C1Nc2ccc(F)cc2C12Nc1cc(Cl)ccc1S2 (stereo unspecified)
inactive: [1] 101% | [2] 48.6% | [3] 88.6% | [4] 88.1% | [5] 110% | [6] 100% | [7] 89.8% | [8] 93.8% | [9] 109% | [10] 90.9% | [11] 82.3% | [12] 103% | [13] 70.9% | [14] 92.1% | [15] 94.6% | [16] 57.3% | [17] 83.4% | [18] 75.4% | [19] 85.6% | [20] 118%

CCCCCCCCn1ccc2cc(NC(=O)Cn3cc(CN4CCCC4)nn3)ccc21
inactive: [1] 66.9% | [4] 11.6% | [5] 44.6% | [6] 46.2% | [8] 78.9% | [9] 51.6% | [13] 96.6% | [16] 64.9% | [17] 30.7%
active: [2] 2.29% | [3] -63.3% | [7] -68.3% | [10] -66.5% | [11] -45.6% | [12] -57.8% | [14] 0.775% | [15] -35.5% | [18] -82.1% | [19] -85.1% | [20] -70.9%

Cc1ccc(Cl)c(NS(=O)(=O)c2ccc(-c3cnc(C4CC4)o3)cc2)c1
inactive: [1] 21.6% | [3] 62.4% | [4] 32.5% | [6] 56.2% | [7] 16.1% | [9] 67.8% | [11] 16.9% | [14] 18.9% | [15] 24.1% | [17] 26.4% | [18] 26.5% | [19] 33% | [20] 53.7%
active: [2] 8.53% | [5] 9.98% | [8] -8.06% | [10] 2.07% | [12] 3.93% | [13] -10.1%

COc1cc(C(=O)c2cc(C)c3[nH]c4ccc(Cl)cc4c3c2C)cc(OC)c1OC
active: [1] -19.7% | [7] 4.51% | [8] -10.1% | [11] 7.42% | [17] -55.8% | [19] 8.56%
inactive: [2] 13.6% | [3] 27.9% | [4] 22.1% | [5] 36.6% | [6] 25.5% | [9] 68% | [10] 17.5% | [12] 18.6% | [13] 22.9% | [14] 35.6% | [15] 20% | [18] 42.6% | [20] 53.6%

CC1(C)OC2C(CO[Si](C)(C)C(C)(C)C)OC(n3c(I)c(C#C[Si](C)(C)C)c(=O)[nH]c3=O)C2O1 (stereo unspecified)
active: [5] -32.9% | [12] -32.6% | [13] -71.4% | [20] -53.9%
inactive: [1] 107% | [2] 67.5% | [3] 109% | [4] 98% | [6] 108% | [7] 140% | [8] 105% | [9] 91.3% | [10] 106% | [11] 93% | [14] 105% | [15] 88.4% | [17] 95.9% | [18] 92.8% | [19] 86.6%

O=S(=O)(NCCCNc1cc(-c2c(-c3cccc(O)c3)nc3sccn23)ccn1)c1cccc(Cl)c1
inactive: [1] 55.9% | [2] 25.4% | [3] 48.2% | [4] 73.6% | [5] 41.1% | [6] 44.3% | [7] 49.3% | [8] 77.4% | [9] 68.4% | [10] 41.7% | [11] 28.4% | [12] 50.2% | [13] 14.2% | [14] 67.3% | [15] 53.4% | [17] 31.1% | [18] 40.3% | [19] 29.6% | [20] 60.7%

O=C(N/N=C/C=C/c1ccc([N+](=O)[O-])o1)c1cc2ccccc2cc1O
active: [1] -21.7% | [2] 4.52% | [3] -68% | [4] -15.9% | [5] -63.2% | [6] -20.3% | [8] -83.6% | [9] -56.3% | [10] -100% | [11] -12.3% | [12] -11.7% | [14] -34.4% | [15] -16% | [17] -100% | [18] -64.3% | [19] -79.5%
inactive: [7] 14.4% | [13] 43.4%

Cc1ccc(N2CCN(C(=S)c3cccs3)CC2)cc1
inactive: [1] 108% | [2] 89.1% | [3] 100% | [4] 97.1% | [5] 111% | [6] 107% | [7] 103% | [8] 101% | [9] 101% | [10] 103% | [11] 96.3% | [12] 90.9% | [13] 94.3% | [14] 100% | [15] 96.3% | [17] 95.2% | [18] 90.1% | [19] 116% | [20] 102%

O=C(c1ccccc1)c1c(/C=C/c2ccccc2)nc2ccccc2c1/C=C/c1ccc(Br)cc1
inactive: [1] 105% | [2] 97.3% | [3] 106% | [4] 100% | [5] 104% | [6] 91.6% | [7] 101% | [8] 106% | [9] 99.8% | [10] 96.8% | [11] 108% | [12] 102% | [13] 83.1% | [14] 88.9% | [15] 95.9% | [17] 101% | [18] 82% | [19] 90.6% | [20] 108%

CCCCNC(=O)Oc1ccc2c(=O)c3sc4c(=O)c5ccccc5c(=O)c4c3c(=O)c2c1
active: [1] -98.5% | [2] -34.3% | [3] -98% | [4] -22.2% | [5] -87.1% | [6] -48.1% | [7] -98.1% | [8] -96.6% | [9] -95.7% | [10] -77.6% | [11] -84% | [12] -41.6% | [13] -98.3% | [14] -93.6% | [15] -73% | [16] -15.5% | [17] -96.9% | [18] -75% | [19] -72.9% | [20] -73.3%

c1ccc(-c2nc([P+](c3ccccc3)(c3ccccc3)c3ccccc3)c(N3CCOCC3)o2)cc1
active: [3] 4.6% | [4] -14.8% | [5] -4.62% | [7] 0.0601% | [8] 6.52% | [9] -9.47% | [10] 4.76% | [12] 0.225% | [13] 1.4% | [14] 8.73% | [17] -93.1% | [18] -37.1% | [19] 4.66%
inactive: [1] 18.6% | [2] 10.4% | [6] 18.3% | [11] 79.3% | [15] 10.1% | [20] 21.9%

Cn1cc(-c2csc(-c3cccc(F)c3)n2)c2cccnc21
active: [1] -62.7% [100 µM] | [2] 2.45% [100 µM] | [3] -39.1% [100 µM] | [4] -50.1% [100 µM] | [5] -30.7% [100 µM] | [6] -40.5% [100 µM] | [7] -51.9% [100 µM] | [8] -74.9% [100 µM] | [9] -37.6% [100 µM] | [10] -77.2% [100 µM] | [11] -43.3% [100 µM] | [12] -71.7% [100 µM] | [13] -29.4% [100 µM] | [14] -62.8% [100 µM] | [15] -36.4% [100 µM] | [16] -42% [100 µM] | [17] -86.1% [100 µM] | [18] -67% [100 µM] | [19] -54.3% [100 µM] | [20] -57.8% [100 µM]
